Results as given in PubChem BioAssay (NCATS).
Inconclusive results are not listed. Calls of active or inactive are those of the source. Calls come from the whole dose curve; as a rule, active = well fitted inhibition curve with a large enough effect; inconclusive = small, poorly fitted or top-dose-only effect; inactive = flat fitted curve, though single readings scatter.

Tests used:
Assay in all cases: qHTS profiling for inhibitors of Plasmodium falciparum proliferation (AID 504749); note: nearly all actives have a fitted effect of over 60% in size
Details in all cases: P. falciparum in erythrocytes, SYBR Green DNA, 72 h; series mostly up to 28.7 µM
CP238 = tested on: CP238
Outline: (§1)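 In a 72 h erythrocytic culture (37 C, humidified, 5% CO2) at 2.5% hematocrit and 0.3% starting parasitemia, compounds were tested; SYBR Green I in detergent lysis buffer stained parasite DNA overnight.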

CP247 = tested on: CP247
Outline: as §1

CP250 = tested on: CP250
Outline: as §1

CP252 = tested on: CP252
Outline: as §1

CP256 = tested on: CP256
Outline: as §1

CP262 = tested on: CP262
Outline: as §1

CP265 = tested on: CP265
Outline: as §1

CP266 = tested on: CP266
Outline: as §1

CP268 = tested on: CP268
Outline: as §1

CP269 = tested on: CP269
Outline: as §1

CP286 = tested on: CP286
Outline: as §1

CP291 = tested on: CP291
Outline: as §1

CP297 = tested on: CP297
Outline: as §1

CP305 = tested on: CP305
Outline: as §1

CP315 = tested on: CP315
Outline: as §1

CP325 = tested on: CP325
Outline: as §1

CP329 = tested on: CP329
Outline: as §1

DFO2036 = tested on: DFO2036
Outline: as §1

CP260 = tested on: CP260
Outline: as §1

CP335 = tested on: CP335
Outline: as §1

Measured: Potency
Potency is the fitted concentration of half-maximal effect.

CCCCNc1c(C(=O)OCC)c(C)nc2c1cnn2CC
not listed: CP260 | CP335
inactive: all other assays above

CC(C)(C)c1ccc(C(=O)CCCN2CCC(OC(c3ccccc3)c3ccccc3)CC2)cc1
inactive: CP315
active: CP238 11.2 µM | CP252 10 µM | CP260 10 µM | CP269 7.57 µM | CP286 8.91 µM | CP305 10.7 µM | CP335 6.75 µM

CN(C)CCN(Cc1cccs1)c1ccccn1
inactive: CP262 | CP315
active: CP238 11.2 µM | CP265 10 µM | CP297 3.38 µM | CP335 8.49 µM

COCCOC(=O)C1=C(C)NC(C)=C(C(=O)OC(C)C)C1c1cccc([N+](=O)[O-])c1 (stereo not drawn)
active: CP335 4.78 µM
inactive: CP250 | CP256 | CP262 | CP266 | CP329

CN(C)CCCN1c2ccccc2Sc2ccccc21
active: CP265 2.82 µM
inactive: CP262 | CP266 | CP297

Cc1nc2sccn2c(=O)c1CCN1CCC(=C(c2ccc(F)cc2)c2ccc(F)cc2)CC1
inactive: CP256 | CP266 | CP268 | CP305 | CP315 | CP325 | CP329

CN(C)C(=O)Oc1ccc[n+](C)c1
not listed: CP247
inactive: all other assays above

C=CCc1ccccc1OCC(O)CNC(C)C (stereo not drawn)
inactive: CP250 | CP262 | CP266
active: CP238 11.2 µM

NC(N)=NC(=O)Cc1c(Cl)cccc1Cl
active: CP250 7.08 µM | CP256 12.6 µM | CP260 10 µM | CP262 4.26 µM | CP329 6.01 µM | CP335 9.53 µM | DFO2036 10 µM
inactive: CP238 | CP266 | CP268

Cc1nc2ccccn2c(=O)c1CCN1CCC(C(=O)c2ccc(F)cc2)CC1
not listed: CP247 | CP286 | CP291 | CP335
inactive: all other assays above

CCN(CC)CCOCCOC(=O)C1(c2ccccc2)CCCC1
inactive: CP252 | CP262 | CP266 | CP315 | CP329
active: CP256 11.2 µM | CP260 11.2 µM | CP265 3.98 µM | CP268 15.1 µM | CP269 13.5 µM | CP286 12.6 µM | CP297 6.75 µM | CP305 13.5 µM | CP325 15.1 µM | CP335 9.53 µM | DFO2036 12.6 µM

COc1cc(C(=O)OCCCN2CCCN(CCCOC(=O)c3cc(OC)c(OC)c(OC)c3)CC2)cc(OC)c1OC
active: CP247 7.94 µM | CP250 10 µM | CP260 10 µM | CP265 11.2 µM | CP269 7.57 µM | CP286 10 µM | CP335 4.78 µM

CCC(=O)c1ccc2c(c1)N(CCCN(C)C)c1ccccc1S2
active: CP260 11.2 µM
inactive: CP250 | CP262 | CP266 | CP297 | CP315

C[C@]12CCC(=O)C=C1CC[C@@H]1[C@@H]2CC[C@@]2(C)[C@H]1CC[C@]2(O)C(=O)CO
not listed: CP250
inactive: all other assays above

CC1=C(C)C(=O)C(CCCCC#CCCCC#CCO)=C(C)C1=O
active: CP265 10 µM | CP286 11.2 µM | CP297 15.1 µM | CP335 13.5 µM

C#CCN(C)CCCOc1ccc(Cl)cc1Cl
not listed: CP250
inactive: all other assays above

C[n+]1cc2c3c(ccc2c2ccc4cc5c(cc4c21)OCO5)OCO3
not listed: CP247 | CP252 | CP256 | CP262 | CP265 | CP305 | CP325 | CP260
inactive: all other assays above

OC(CCN1CCCCC1)(c1ccccc1)C1CCCCC1 (stereo not drawn)
not listed: CP265 | CP291 | CP260 | CP335
inactive: all other assays above

CN1C[C@H](C(=O)N[C@]2(C)O[C@@]3(O)[C@@H]4CCCN4C(=O)[C@H](Cc4ccccc4)N3C2=O)C[C@@H]2c3cccc4[nH]cc(c34)C[C@H]21
active: CP268 15.1 µM | CP269 8.49 µM | CP291 16.9 µM | CP297 4.26 µM | CP325 12 µM | CP335 8.49 µM
